High-throughput results: PubChem, National Center for Advancing Translational Sciences (NCATS)
CtBP-E1A inh – CtBP/E1A binding inhibition | AID 651724 | AlphaScreen GST-E1A/His-CtBP binding, 1536-well; active compounds read low | activity change, % (test concentration not listed) | 0.49% of 340,000 active; in the data active = activity change below about -65%; inconclusive = mostly about -30% to -63%
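Steps: dispense buffer (Tris pH 8.0, NaCl 300 mM, TCEP 1 mM, BSA, Tween 20); add 5X protein mix (GST-E1A, His-CtBP, 125 nM each); pin 23 nL compound; 2 h at 37 °C, dark; add 5X beads (50 ug/mL); 1 h; read.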
Eya2 inh – blocks the phosphatase activity of human Eya2; O00167; recombinant Eya2, OMFP fluorescence dephosphorylation (OMFP is methylfluorescein phosphate); Potency, µM (series often up to 76.9 µM), for inactives: top-dose activity, negative = inhibition, usual class: inhibitors; 0.006% of 330,000 active; note: potency is the fitted concentration of half-maximal effect
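Eya2 (0.2 uM) preincubated 10 min at ambient with compound, then OMFP substrate added at 50 uM; 10 min reaction in 50 mM HEPES pH 7.5, 50 mM NaCl, 5 uM MgCl2, 0.05% BSA, 1 mM DTT. Fluorescence read at Ex 485/Em 525 nm.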
USP2a inh – blocks human ubiquitin-specific protease USP2a; O75604; USP2 core, Ub-CHOP2 coupled fluorogenic reporter, 485/531; Potency, µM (top dose mostly 38.3 µM), for the others: at the highest dose activity change, negative = inhibition, most hits filed as inhibitors; 0.01% of 330,000 active; AID 463254;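 note: potency is the fitted concentration of half-maximal effect; plate controls were DMSO wells for no effect and full inhibition by NEM control for full effect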
Target sequence (O75604 whole entry, looked up): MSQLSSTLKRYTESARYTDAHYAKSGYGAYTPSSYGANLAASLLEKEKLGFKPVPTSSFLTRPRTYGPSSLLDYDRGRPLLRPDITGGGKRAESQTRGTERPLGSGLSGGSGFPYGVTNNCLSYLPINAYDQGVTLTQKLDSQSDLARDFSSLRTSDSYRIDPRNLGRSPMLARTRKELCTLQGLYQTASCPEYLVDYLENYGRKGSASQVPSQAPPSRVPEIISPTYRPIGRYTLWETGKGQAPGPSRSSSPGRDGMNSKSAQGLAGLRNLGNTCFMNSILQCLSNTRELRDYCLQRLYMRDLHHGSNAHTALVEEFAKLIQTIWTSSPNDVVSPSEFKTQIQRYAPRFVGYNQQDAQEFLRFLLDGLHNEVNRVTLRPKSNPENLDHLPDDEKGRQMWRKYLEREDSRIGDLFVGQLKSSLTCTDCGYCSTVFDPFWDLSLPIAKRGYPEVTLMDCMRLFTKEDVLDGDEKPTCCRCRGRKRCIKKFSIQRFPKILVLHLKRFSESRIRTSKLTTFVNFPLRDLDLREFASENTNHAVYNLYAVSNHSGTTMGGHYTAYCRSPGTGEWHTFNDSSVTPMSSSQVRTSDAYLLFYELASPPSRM
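USP2 core (10nM final) preincubated 30min RT with compound in 20mM Tris-HCl pH 8.0, 2mM CaCl2, 2mM beta-mercaptoethanol, 0.05% CHAPS; 25nM Ub-CHOP2 plus 25nM reporter substrate added, fluorescence (Ex485/Em531) read after 60min.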
Six1-Eya2 inh – Six1/Eya2 interaction inhibition; activity change, % (test concentration not listed); 0.56% of 360,000 active; AlphaScreen GST-Six1/His-Eya2 binding, biochemical; active compounds read low; Q15475+O00167; in the data active = activity change below about -65%; inconclusive = mostly about -30% to -63%
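AlphaScreen luminescence read after one hour at 37 °C in darkness. Pin-transferred compounds met GST-Six1 and His-Eya2 protein (5X stock 250 nM/500 nM) plus glutathione donor and Ni-chelate acceptor beads (5X, 50 ug/mL).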
L3MBTL1 block – blocks human L3MBTL1; Q9Y468; 0.66% of 230,000 active; AlphaScreen L3MBTL1–H3K9me1 peptide binding; Potency, µM (titrated, usually from 57.1 µM), inactives show at the top dose activity, negative = inhibition, most hits filed as inhibitors; note: potency is the fitted concentration of half-maximal effect; nearly all actives have a fitted effect of over 60% in size
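L3MBTL1 (50 nM) pre-complexed 30 min with biotinylated H3(1-15)K9me1 peptide (75 nM), then compounds added for 30 min at room temperature; AlphaScreen streptavidin donor/nickel chelate acceptor beads (10 ug/mL final) read after 30 min dark incubation.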
uPA surface inh – inhibitors of cell surface uPA generation. cell surface uPA generation assay, qHTS. Potency, µM (doses to about 38.3 µM), inactives show at the highest dose activity change, negative = inhibition, hits mostly inhibitors. 0.31% of 330,000 active. AID 540303; active = well fitted inhibition curve with a large enough effect; inconclusive = small, poorly fitted or top-dose-only effect; inactive = no such curve, though single readings can be large or run the other way; tested in mouse RAW 264.7 cells; note: potency is the fitted concentration of half-maximal effect; nearly all actives have a fitted effect of over 55% in size
* = called active by the depositor. In the library only some 1.2% were active in any assay of this set; here they are far more common. Unless noted, calls come from the whole dose curve; as a rule, active = well fitted curve in the direction sought with a large enough effect; inconclusive = small, poorly fitted or top-dose-only effect, or another doubt; inactive = no such curve, though single readings can be large; an effect the other way counts as inactive or inconclusive. Unless noted, % is set by controls: 0 for no effect and ±100 for the full control effect.

Results for CCOC(=O)N1CCN(CC(=O)Nc2sccc2C#N)CC1 ?
CtBP-E1A inh: 35; Eya2 inh: -1%; USP2a inh: 3%; Six1-Eya2 inh: 9; L3MBTL1 block: -3%; uPA surface inh: 11µM*

What do the screens show for `CCCC(=O)NC(c1ccco1)c1cc([N+](=O)[O-])c2cccnc2c1O` (centres undefined)?
Eya2 inh: 5%; USP2a inh: -2%; Six1-Eya2 inh: -92*; uPA surface inh: 5%

What do the screens show for `CCC(Cc1ccccc1)NS(=O)(=O)c1c(C)nc2scc(C)n2c1=O` (centres undefined)?
CtBP-E1A inh: -25; Eya2 inh: 2%; USP2a inh: 5%; Six1-Eya2 inh: 1; uPA surface inh: 1%

How did CN(CC(=O)Nc1ccc(Cl)c(C(F)(F)F)c1)C(=O)COc1cccc2cccnc12 do in these assays?
CtBP-E1A inh: -22; Six1-Eya2 inh: 13

Results for CN1C2CCC1/C(=C/c1cccn1C)C(=O)/C2=C\c1cccn1C ?
CtBP-E1A inh: -22; Eya2 inh: inconclusive; USP2a inh: inconclusive; Six1-Eya2 inh: inconclusive; L3MBTL1 block: 4.5µM*; uPA surface inh: 1%

How did CC1CCCC(NC(=O)Cn2c(Cl)nc3c2c(=O)n(C)c(=O)n3C)C1C (centres undefined) do in these assays?
CtBP-E1A inh: -7; Eya2 inh: 5%; USP2a inh: 0%; Six1-Eya2 inh: 1; L3MBTL1 block: 2%; uPA surface inh: 0%

What do the screens show for `Oc1cc(Nc2ccncc2)cc2cccnc12`?
Eya2 inh: 6%; USP2a inh: 2%; L3MBTL1 block: 22µM*; uPA surface inh: -25%

How did Cc1ccc(-n2nnc(-c3cccnc3)n2)cc1 do in these assays?
CtBP-E1A inh: 8; Six1-Eya2 inh: 1; uPA surface inh: inconclusive

What do the screens show for `COc1cc(NC(=O)c2cc([N+](=O)[O-])ccc2NC(=O)CNCc2ccccn2)cc(OC)c1`?
CtBP-E1A inh: -84*; Eya2 inh: 4%; USP2a inh: -2%; Six1-Eya2 inh: -91*; uPA surface inh: -9%

Results for Cc1ccc(C)c(N(C(=O)c2snc(C(N)=O)c2N)C(C(=O)NCC2CCCO2)c2ccc(C)o2)c1 (centres undefined) ?
CtBP-E1A inh: -1; Eya2 inh: -1%; USP2a inh: 0%; Six1-Eya2 inh: -3

How did COc1ccc(C(=O)N(CCc2ccccc2)Cc2ccccc2)cc1S(=O)(=O)N1CCOCC1 do in these assays?
CtBP-E1A inh: -4; Eya2 inh: 7%; USP2a inh: -2%; Six1-Eya2 inh: -1; L3MBTL1 block: 3%; uPA surface inh: -6%

What do the screens show for `Cn1nnc(NC(=S)NC(=O)c2ccc(-c3ccc(Br)cc3)o2)n1`?
CtBP-E1A inh: -69*; Eya2 inh: 2%; USP2a inh: 6%; Six1-Eya2 inh: -72*; L3MBTL1 block: -1%; uPA surface inh: -2%

Results for COc1ccc(Cl)cc1NC(=O)Nc1ccccc1C(N)=O ?
Eya2 inh: -8%; USP2a inh: -1%; Six1-Eya2 inh: -2; uPA surface inh: 3.2µM*

Results for COC(=O)/C(=C1/Oc2cc(C)oc(=O)c2S1)C(F)(F)F ?
CtBP-E1A inh: -83*; Eya2 inh: -27%; USP2a inh: 2%; Six1-Eya2 inh: inconclusive; L3MBTL1 block: 8%; uPA surface inh: -15%

What do the screens show for `O=C(N/N=C/c1ccc(-c2ccccc2C(=O)O)o1)c1cccs1`?
CtBP-E1A inh: -22; Eya2 inh: 2%; USP2a inh: 3%; Six1-Eya2 inh: -29; L3MBTL1 block: 25µM*; uPA surface inh: 1%

Results for COc1ccc(S(=O)(=O)N2CCN(C(=O)NCc3ccc(C)cc3)CC2)cc1 ?
CtBP-E1A inh: 2; Eya2 inh: 6%; USP2a inh: 2%; Six1-Eya2 inh: -8; uPA surface inh: 1%

What do the screens show for `CC(=O)NC(c1ccc(C)cc1)c1cc([N+](=O)[O-])c2cccnc2c1O` (centres undefined)?
CtBP-E1A inh: -93*; Eya2 inh: -5%; USP2a inh: 3%; Six1-Eya2 inh: -90*; L3MBTL1 block: 5µM*; uPA surface inh: -19%

Results for Cc1ccc2nc(Cl)c(/C=N/Nc3ccc(C(=O)O)cc3)cc2c1 ?
CtBP-E1A inh: 3; Eya2 inh: 22%; USP2a inh: 9%; Six1-Eya2 inh: -4; uPA surface inh: 4µM*

What do the screens show for `CC1(C(=O)NS(=O)(=O)c2cccc(OC(F)F)c2)CCN1C(=O)Cc1ccsc1` (centres undefined)?
CtBP-E1A inh: 3; Six1-Eya2 inh: 5

What do the screens show for `Cc1ccc(OC(C)C(=O)N(Cc2cccs2)C2CCS(=O)(=O)C2)cc1C` (centres undefined)?
CtBP-E1A inh: -11; Eya2 inh: 0%; USP2a inh: -5%; Six1-Eya2 inh: 17; L3MBTL1 block: 6%; uPA surface inh: -3%

Results for O=C(N/N=C\c1c(O)ccc2ccccc12)c1cncc(Br)c1 ?
CtBP-E1A inh: inconclusive; Eya2 inh: inconclusive; USP2a inh: inconclusive; Six1-Eya2 inh: inconclusive; L3MBTL1 block: -3%; uPA surface inh: -13%

What do the screens show for `C/C(=N\NC(=O)CNC(=O)C1COc2ccccc2O1)c1ccc(Cl)cc1` (centres undefined)?
CtBP-E1A inh: 5; Eya2 inh: -2%; USP2a inh: 0%; Six1-Eya2 inh: 1; L3MBTL1 block: 15%; uPA surface inh: 2%

How did O=C(CN1C(=O)COc2ccc(Cl)cc21)N1CCCCC1 do in these assays?
CtBP-E1A inh: 1; Eya2 inh: -6%; USP2a inh: 3%; Six1-Eya2 inh: -3; uPA surface inh: -1%

Results for Cc1c(C(=O)NCc2cccc(C(F)(F)F)c2)sc(=O)n1Cc1ccccc1F ?
CtBP-E1A inh: 4; Six1-Eya2 inh: 1

How did O=S1(=O)N=C(N/N=C/c2ccccn2)c2ccccc21 do in these assays?
CtBP-E1A inh: -81*; Eya2 inh: -7%; USP2a inh: 3%; Six1-Eya2 inh: -88*; L3MBTL1 block: inconclusive; uPA surface inh: -5%

Results for O=C(N/N=C/c1ccccc1)c1ccco1 ?
CtBP-E1A inh: 8; Eya2 inh: -29%; USP2a inh: 2%; Six1-Eya2 inh: 2; L3MBTL1 block: 0%; uPA surface inh: -14%

How did CCC(=O)N1CCc2cc(Br)cc(S(=O)(=O)N(C)c3ccc(OC)cc3OC)c21 do in these assays?
CtBP-E1A inh: -5; Eya2 inh: -2%; USP2a inh: -1%; Six1-Eya2 inh: -10; uPA surface inh: 1%
